Screening data as filed in PubChem.
SARS 3CLpro inh: SARS-CoV 3CLpro protease inhibition; hit rate 0.14% among 290,000; P0C6X7; inhibition, % at 6 µM; recombinant SARS-CoV 3CLpro, quenched FRET peptide cleavage; AID 1706; in the data active means inhibition above about 12%
MazEF act: activators of E. coli MazEF toxin-antitoxin RNase; P0AE70; FAM/BHQ RNA-DNA oligo cleavage fluorescence, 5 h; activation, % at 20 µM; hit rate 0.32% among 350,000; AID 504720; in the data active means activation above about 50%
Mtb hypoxia rep: inhibitors of hypoxia-regulated fluorescent reporter in Mycobacterium tuberculosis. M. tuberculosis hypoxia-regulated fluorescent reporter, fluorescence. fluorescence inhibition, % (concentration not given with the values). hit rate 0.1% among 300,000; in the data active means fluorescence inhibition mostly above about 23%, no sharp cut-off; inactive means mostly below about 17%
PrP 5UTR inh: inhibition of PrP 5' UTR reporter expression | cell-based PrP 5' UTR mRNA reporter, plate reader | inhibition, % (test concentration not listed) | hit rate 0.35% among 340,000 | AID 488862; in the data active means inhibition above about 52%; further: 0 = median of the neutral control wells
PrPC surface inh: inhibitors of human cell surface prion protein PrPC; P04156; TR-FRET read-out; inhibition, % at 13.8 µM; hit rate 0.43% among 370,000; AID 720596; in the data active means inhibition above about 24%; further: 0% = median of the test wells and 100% = reference compound wells
VHR inh abs: blocks human VHR1 dual specificity phosphatase. inhibition, % at 13.3 µM. recombinant VHR phosphatase, pNPP absorbance. P51452. hit rate 0.52% among 290,000; in the data active means inhibition above about 50%
PrP UTR cherry: prion 5' UTR mRNA inhibition, cherry-pick retest; hit rate 48% among 1,100; inhibition, % at 2.5 µM; shares compounds with PrP 5UTR inh; AID 504592; cell-based prion protein 5' UTR reporter, plate reader; in the data active means inhibition above about 54%
PrPC confirm: cell surface PrPC inhibition, TR-FRET confirmation; shares compounds with PrPC surface inh; inhibition, % at 13.8 µM; cell surface PrPC level; AID 743200; hit rate 65% among 1,500; in the data active means inhibition above about 25%
LD9 tox: counter-screen for PrPc inhibitors: cytotoxicity in LD9 cells; luminescence viability; hit rate 29% among 1,500; inhibition, % at 13.8 µM; shares compounds with PrPC surface inh; AID 743201; in the data active means inhibition above about 9.5%
Starred values were filed as active, the others as inactive; i = inactive; nt = no result shown. Rows were chosen to be rich in hits. Some 1.5% of all compounds tested hit in one or more screens of this group.

SMILES	SARS 3CLpro inh	MazEF act	Mtb hypoxia rep	PrP 5UTR inh	PrPC surface inh	VHR inh abs	PrP UTR cherry	others
COC(=O)c1c(NC(=O)c2ccco2)sc2c1CCC2	3	10	15	-23	-3	0	nt
NC(=O)c1cn(C2OC(CO)C(O)C2O)c2ncnc(N)c12 (stereo unspecified)	1	14	nt	88*	56*	13	97*	PrPC confirm=58*;LD9 tox=40*
O=C(NN=Cc1ccc(Br)s1)c1ccco1	nt	nt	8	nt	nt	nt	nt
CN1CCc2c(sc(NC(=O)c3ccc([N+](=O)[O-])o3)c2C(N)=O)C1	-2	22	nt	91*	44*	-4	97*	PrPC confirm=42*;LD9 tox=61*
CC1=CC2OC3CC4OC(=O)C=CC=CC(=O)OCCC(C)C(O)C(=O)OCC2(CC1)C4(C)C31CO1 (stereo unspecified)	nt	5	nt	94*	82*	nt	93*	PrPC confirm=94*;LD9 tox=69*
CC(O)C1C=CC=CC(=O)OC2CC3OC4C5OC5(C)C(O)CC4(COC(=O)C(O)C(C)CCO1)C2(C)C31CO1 (stereo unspecified)	nt	11	nt	70*	92*	nt	83*	PrPC confirm=99*;LD9 tox=40*
CC1CCOC(=O)C=CC=CC(=O)OC2CC3OC4C5OC5(C)C(O)CC4(COC(=O)C1O)C2(C)C31CO1 (stereo unspecified)	nt	8	nt	82*	84*	nt	92*	PrPC confirm=101*;LD9 tox=46*
O=C1N(c2ccccc2)C[C@@H]2C[C@@H](c3cc4ccccc4o3)N3CCC[C@@]123	2	2	6	59*	40*	20	74*	PrPC confirm=54*;LD9 tox=25*
C=CCOC(=O)C1=CC(c2coc3ccccc3c2=O)CC(OCc2ccc(CO)cc2)O1 (stereo unspecified)	nt	nt	10	nt	nt	nt	nt
CCOC(=O)C1=C(C)N=c2sc(=Cc3ccc(OCC(=O)O)cc3)c(=O)n2C1c1cc(OC)c(OC)c(OC)c1 (stereo unspecified)	nt	nt	6	nt	nt	nt	nt
COc1cc(C2C3=C(Nc4ncnn42)c2ccccc2CC3)cc(OC)c1OC (stereo unspecified)	2	-10	-3	62*	-7	22	86*
CC1=CC(C)CC(C)OC(=O)CC(c2ccc(O)cc2)NC(=O)C(Cc2c(Br)[nH]c3ccccc23)N(C)C(=O)C(C)NC(=O)C(C)C1 (stereo unspecified)	nt	3	nt	74*	32*	nt	95*	PrPC confirm=25*;LD9 tox=11*
CC1=CC2OC3CC4OC(=O)C=CC=CC(C(C)O)OCC(O)C5(C)OC5C(=O)OCC2(CC1O)C4(C)C31CO1 (stereo unspecified)	nt	0	nt	94*	89*	nt	93*	PrPC confirm=96*;LD9 tox=60*
OC(CNCc1ccccc1)COc1ccccc1 (stereo unspecified)	nt	7	14	1	-1	nt	nt
CCc1ccc(-c2cn3nc(C)c(C)nc3n2)cc1	-1	2	19	85*	-27	38	36
O=C(CSc1ncnc2ccccc12)Nc1cccc(S(=O)(=O)N2CCCC2)c1	0	1	9	85*	70*	22	-11	PrPC confirm=73*;LD9 tox=-7
CCOc1ccc(C=NNc2cc(C)nc(N3CCOCC3)n2)cc1	nt	nt	11	nt	nt	nt	nt
O=C(Nc1nncs1)c1cc2c(s1)CCC2	0	-4	22	-3	3	24	nt
C=C1C(=O)[C@]23C[C@H]1CC[C@H]2[C@]1(C)[C@@H](OC(C)=O)CC[C@@](C)(C(=O)OC)[C@H]1C[C@@H]3OC(C)=O	nt	nt	nt	nt	0	nt	nt
CC1=C([N+](=O)[O-])C(c2cccc(Br)c2)C2=C(N1)c1ccccc1C2=O (stereo unspecified)	1	24	1	54*	-3	25	71*
O=[N+]([O-])c1ccc(-c2cnc3ccccc3n2)cc1	-8	-18	-6	-64	-23	1	nt
Cc1ccc(C(C)C)c(OCc2ccc(C(=O)N/N=C/c3cccc(O)c3O)cc2)c1	1	-25	nt	62*	43*	-4	65*	PrPC confirm=29*;LD9 tox=19*
CC(O)C1O[C@]2(C)CCCC1O2 (stereo partly specified)	nt	nt	10	nt	nt	nt	nt
COc1ccc(OC)c(C2C3=C(COC3=O)Nc3cc4c(cc32)OCO4)c1 (stereo unspecified)	0	7	3	58*	13	14	90*
CNc1c2cccc(C)c2nc2c(C(=O)NCCN(C)C)cccc12	nt	i	nt	96*	29*	nt	96*	PrPC confirm=62*;LD9 tox=59*
SMILES	SARS 3CLpro inh	MazEF act	Mtb hypoxia rep	PrP 5UTR inh	PrPC surface inh	VHR inh abs	PrP UTR cherry	others
Nc1ncnc2c(C3OC(CO)C(O)C3O)c[nH]c12 (stereo unspecified)	nt	7	nt	95*	57*	nt	97*	PrPC confirm=61*;LD9 tox=91*
C=CCC(CC(=O)N(CCO)Cc1ccccc1)C(=O)NC(C)COC(=O)C(CC=C)Cc1ccc(F)cc1 (stereo unspecified)	nt	nt	1	nt	nt	nt	nt
Cc1ccccc1CC1S/C(=N/N=Cc2ccco2)NC1=O (stereo unspecified)	nt	nt	-4	nt	nt	nt	nt
Cc1cnc(NC(=O)c2ccc3c(c2)OCCO3)s1	nt	11	9	81*	16	nt	73*
CN1CCN(C(=O)C(=Cc2ccc3c(c2)OCO3)NC(=O)c2cccs2)CC1	nt	nt	-6	nt	nt	nt	nt
CC1CCC(N2CCN(c3ccc([N+](=O)[O-])cc3)CC2)CC1 (stereo unspecified)	2	-6	2	-34	-13	9	nt
COc1ccc(OCC(O)Cn2cnc(-c3ccc(Br)cc3)c2)cc1 (stereo unspecified)	-4	-1	nt	-20	-3	9	nt
Cc1ccc(S(=O)(=O)c2cccc(S(=O)(=O)N3CCOCC3)c2)cc1S(=O)(=O)N1CCOCC1	0	2	-2	-7	4	15	nt
Cn1cnc2nc[nH]c2c1=O	nt	-17	nt	55*	6	nt	-7
O=C(CSc1ccccc1)NC1=NCCS1	0	5	-10	-12	-2	6	nt
COc1cc(O)c(C(=O)O)c(-c2cc(O)c(O)cc2C)c1	nt	-7	nt	68*	8	-5	-16
CCOC(=O)CC/C(C)=N\N=C1\SC(CC(=O)O)C(=O)N1c1ccccc1 (stereo unspecified)	4	-1	nt	85*	0	-3	-18
CN(C)CCNCCCNc1c2ccccc2nc2cccc([N+](=O)[O-])c12	nt	-4	nt	95*	-13	nt	98*
CCC1CN2CCc3cc(OC)c(OC)cc3C2CC1CC1NCCc2c1[nH]c1ccc(O)cc21 (stereo unspecified)	nt	23	nt	82*	87*	nt	87*	PrPC confirm=100*;LD9 tox=43*
O=C(Nc1ccc(NC(=O)c2ccco2)cc1)c1ccco1	-1	1	-9	-23	4	1	nt
